From the supplement of paper PMC8728848
The full list was thinned out, with the strongest signals kept by preference.

Tests used:
Assay in all cases: glycan array binding signal (z-score within array); higher = stronger binding
Conditions in all cases: glycan notation: IUPAC condensed, linker removed
GlcA(b1-6)Gal = biological target: GlcA(b1-6)Gal
Method in brief: (§1)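 Glycan array data were curated from 3228 arrays in the Consortium for Functional Glycomics database and kept only where the protein sequence was available. Glycan names were converted to IUPAC-condensed notation, and columns mapping to the same glycan were averaged. The binding signal is a within-array Z-score, averaged across arrays of the same protein sequence at different concentrations or buffers and across linkers. Negative Z-scores can be read as non-binding.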

[1] = biological target: GlcNAc(a1-4)Gal(b1-4)GalNAc
Method in brief: as §1

[2] = biological target: GlcNAc(a1-4)Gal(b1-4)GlcNAc
Method in brief: as §1

[3] = biological target: GlcNAc(b1-3)Gal(b1-4)GlcNAc(b1-2)[GlcNAc(b1-3)Gal(b1-4)GlcNAc(b1-6)]Man(a1-6)[GlcNAc(b1-3)Gal(b1-4)GlcNAc(b1-2)Man(a1-3)]Man(b1-4)GlcNAc(b1-4)GlcNAc
Method in brief: as §1

[4] = biological target: GlcNAc(b1-3)Gal(b1-4)GlcNAc(b1-3)Gal(b1-4)GlcNAc(b1-3)Gal(b1-4)GlcNAc(b1-2)[GlcNAc(b1-3)Gal(b1-4)GlcNAc(b1-3)Gal(b1-4)GlcNAc(b1-3)Gal(b1-4)GlcNAc(b1-6)]Man(a1-6)[GlcNAc(b1-3)Gal(b1-4)GlcNAc(b1-3)Gal(b1-4)GlcNAc(b1-3)Gal(b1-4)GlcNAc(b1-2)Man(a1-3)]Man(b1-4)GlcNAc(b1-4)[Fuc(a1-6)]GlcNAc
Method in brief: as §1

[5] = biological target: GlcNAc(b1-3)Gal(b1-4)GlcNAc(b1-3)Gal(b1-4)GlcNAc(b1-3)Gal(b1-4)GlcNAc(b1-3)Gal(b1-4)GlcNAc(b1-2)Man(a1-3)[GlcNAc(b1-3)Gal(b1-4)GlcNAc(b1-3)Gal(b1-4)GlcNAc(b1-3)Gal(b1-4)GlcNAc(b1-3)Gal(b1-4)GlcNAc(b1-2)Man(a1-6)]Man(b1-4)GlcNAc(b1-4)GlcNAc
Method in brief: as §1

[6] = biological target: GlcNAc(b1-3)Gal(b1-4)GlcNAc(b1-6)[Gal(b1-3)]GalNAc
Method in brief: as §1

[7] = biological target: GlcNAc(b1-3)Gal(b1-4)GlcNAc(b1-6)[GlcNAc(b1-3)Gal(b1-3)]GalNAc
Method in brief: as §1

[8] = biological target: GlcNAc(b1-3)[GlcNAc(b1-6)]Gal(b1-4)GlcNAc
Method in brief: as §1

Kdn(a2-3)Gal(b1-3)GlcNAc = biological target: Kdn(a2-3)Gal(b1-3)GlcNAc
Method in brief: as §1

[9] = biological target: Man(a1-2)Man(a1-2)Man(a1-3)Man
Method in brief: as §1

Man(a1-2)Man(a1-3)Man = biological target: Man(a1-2)Man(a1-3)Man
Method in brief: as §1

[10] = biological target: Man(a1-3)[Man(a1-6)]Man(b1-4)GlcNAc(b1-4)GlcNAc
Method in brief: as §1

Man(a1-6)Man = biological target: Man(a1-6)Man
Method in brief: as §1

[11] = biological target: Neu5Ac(a2-3)Gal(b1-4)GlcNAc(b1-2)Man(a1-3)[Neu5Ac(a2-6)Gal(b1-4)GlcNAc(b1-2)Man(a1-6)]Man(b1-4)GlcNAc(b1-4)GlcNAc
Method in brief: as §1

[12] = biological target: Neu5Ac(a2-3)Gal(b1-4)GlcNAc(b1-2)[Neu5Ac(a2-3)Gal(b1-4)GlcNAc(b1-6)]Man(a1-6)[Neu5Ac(a2-3)Gal(b1-4)GlcNAc(b1-2)Man(a1-3)][GlcNAc(b1-4)]Man(b1-4)GlcNAc(b1-4)GlcNAc
Method in brief: as §1

[13] = biological target: Neu5Ac(a2-3)Gal(b1-4)GlcNAc(b1-3)Gal(b1-4)GlcNAc(b1-3)Gal(b1-4)GlcNAc(b1-2)Man(a1-3)[Neu5Ac(a2-3)Gal(b1-4)GlcNAc(b1-3)Gal(b1-4)GlcNAc(b1-3)Gal(b1-4)GlcNAc(b1-2)Man(a1-6)]GalNAc
Method in brief: as §1

[14] = biological target: Neu5Ac(a2-3)Gal(b1-4)GlcNAc(b1-3)Gal(b1-4)GlcNAc(b1-6)[Gal(b1-3)]GalNAc
Method in brief: as §1

[15] = biological target: Neu5Ac(a2-3)Gal(b1-4)[Fuc(a1-3)]GlcNAc(b1-3)Gal
Method in brief: as §1

[16] = biological target: Neu5Ac(a2-3)Gal(b1-4)[Fuc(a1-3)]GlcNAc(b1-3)GalNAc
Method in brief: as §1

[17] = biological target: Neu5Ac(a2-6)Gal(b1-3)GlcNAc(b1-3)[Gal(b1-4)GlcNAc(b1-6)]Gal(b1-4)Glc
Method in brief: as §1

Neu5Ac(a2-6)Gal(b1-4)Glc = biological target: Neu5Ac(a2-6)Gal(b1-4)Glc
Method in brief: as §1

[18] = biological target: Neu5Ac(a2-6)Gal(b1-4)GlcNAc(b1-2)Man(a1-3)[Neu5Ac(a2-6)Gal(b1-4)GlcNAc(b1-2)Man(a1-6)]Man(b1-4)GlcNAc(b1-4)GlcNAc
Method in brief: as §1

[19] = biological target: Neu5Ac(a2-6)Gal(b1-4)GlcNAc(b1-3)Gal(b1-4)GlcNAc(b1-3)Gal(b1-4)GlcNAc(b1-2)Man(a1-3)[Neu5Ac(a2-6)Gal(b1-4)GlcNAc(b1-3)Gal(b1-4)GlcNAc(b1-3)Gal(b1-4)GlcNAc(b1-2)Man(a1-6)]GalNAc
Method in brief: as §1

Neu5Ac(a2-6)GalNAc = biological target: Neu5Ac(a2-6)GalNAc
Method in brief: as §1

[20] = biological target: Neu5Ac(a2-6)GalNAc(b1-4)GlcNAc
Method in brief: as §1

[21] = biological target: Neu5Ac(a2-8)Neu5Gc(a2-3)Gal(b1-4)GlcNAc
Method in brief: as §1

[22] = biological target: Neu5Ac9Ac(a2-6)Gal(b1-4)GlcNAc
Method in brief: as §1

B1: PX14343G-pdi-535-24-535 (Parabacteroides distasonis) (protein)
chain: LDTVPKDQLAPSTTWQTEADAKGFIVGCYKDLLDGNTLLYLDCGSDIGYNNFPWEGFRPWGDGSLSSSNPGQILYDYKSIRKANTFLENVDKVTFSSDAVKANYVAQAKAIRAYKYFLMNWWYGGVPIISSYSSADEAKVERNTEQEVRDYIAKDLDEALAGIAEAPEARGYIAKGAVLAIKMREALYYGDWQKAKDAAKAIIDLKQYELDPDYTNLFKVSGVDSKEIILADQNIETLDGLGTIGQMYNNVDQGWSSIVPTQNLVDMYEMSDGLTKEESKTYDAKHPFANRDPRMAMTILYPGRDWRGDVLNTLDEKLQDGTVNKNFPTYTDNASKSALTWAKYLDPMDQYGDVWSSGACPIVFRYAEVLLTYAEAANELSGPSDEIYGYLNQIRQRVGMGEVDKAKYGTKDKLRELIRRERTVELAGEGLRRADIVRWQEDGKMLAEKVMNGDLLRVTGTINYGESEPTKRAEITGTAVIETRQFSSRNRYLPIPQTSMDKNPNLKQNPGY
glycan array binding signal (z-score) (GlcA(b1-6)Gal): -0.046 | glycan array binding signal (z-score) [1]: -1.02 | glycan array binding signal (z-score) [2]: 2.04 | glycan array binding signal (z-score) [3]: 2.37 | glycan array binding signal (z-score) [4]: 0.865 | glycan array binding signal (z-score) [5]: 0.208 | glycan array binding signal (z-score) [6]: -1.23 | glycan array binding signal (z-score) [7]: 0.869 | glycan array binding signal (z-score) [8]: 1 | glycan array binding signal (z-score) (Kdn(a2-3)Gal(b1-3)GlcNAc): 0.143 | glycan array binding signal (z-score) [9]: 0.086 | glycan array binding signal (z-score) (Man(a1-2)Man(a1-3)Man): -0.387 | glycan array binding signal (z-score) [10]: -0.762 | glycan array binding signal (z-score) (Man(a1-6)Man): 2.08 | glycan array binding signal (z-score) [11]: -0.159 | glycan array binding signal (z-score) [12]: -0.038 | glycan array binding signal (z-score) [13]: 2 | glycan array binding signal (z-score) [14]: 1.55 | glycan array binding signal (z-score) [15]: -0.539 | glycan array binding signal (z-score) [16]: 0.588 | glycan array binding signal (z-score) [17]: -0.502 | glycan array binding signal (z-score) (Neu5Ac(a2-6)Gal(b1-4)Glc): -0.218 | glycan array binding signal (z-score) [18]: -0.872 | glycan array binding signal (z-score) [19]: 1.49 | glycan array binding signal (z-score) (Neu5Ac(a2-6)GalNAc): -0.874 | glycan array binding signal (z-score) [20]: -0.103 | glycan array binding signal (z-score) [21]: 16.3 | glycan array binding signal (z-score) [22]: 0.187
